# Screens as filed in PubChem BioAssay.
# The sample as a whole holds a higher share of hits than the screen did.
# HT1080NT lethal = kills 2HG-producing HT-1080-NT fibrosarcoma cells | HT-1080-NT fibrosarcoma viability, CellTiter-Glo ATP luminescence, 48 h | Potency, µM (titrated, usually from 46.1 µM), without a hit: top-dose activity, negative = less viability, actives largely listed as cytotoxic | 360,000 compounds, 1.6% hits | AID 686970;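 further: NT is the 2HG producing partner of a matched IDH1 knockdown line; potency means the concentration at half of the fitted maximal effect; 0% = DMSO-treated cells and -100% = media-only wells without cells; nearly all actives have a fitted effect of over 55% in size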
#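 HT-1080-NT; 750 cells/well; 5% FBS RPMI; 48 h compound, 37 degrees C; CellTiter-Glo luminescence; curve fitting and curve-class assignment.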
# IL-1B inflam inh = blocks inflammasome-driven IL-1 beta release; activity change, % at 57.5 µM; 360,000 compounds, 4.7% hits; THP-1 LPS/ATP IL-1B secretion, AlphaLISA, 16 h; stronger effect = lower value; in the data active means activity change below about -50%; inconclusive means mostly about -30% to -49%
#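 Secreted IL-1B measured by AlphaLISA bead assay after 16 h compound exposure of THP-1 cells; compounds (final up to 57.5 uM) added 1 h before LPS (250 ng/mL) and ATP (1.25 mM) stimulation; lower signal means less secretion.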
# ALOX12 inh = inhibitors of human 12S-lipoxygenase ALOX12; purified 12hLO, xylenol orange hydroperoxide absorbance; Potency, µM (series often up to 108 µM), for the others: top-dose activity change, negative = inhibition, usual class: inhibitors; 580,000 compounds, 1.1% hits; AID 1671190; further: potency means the concentration at half of the fitted maximal effect
# Target sequence (P18054 whole entry, looked up): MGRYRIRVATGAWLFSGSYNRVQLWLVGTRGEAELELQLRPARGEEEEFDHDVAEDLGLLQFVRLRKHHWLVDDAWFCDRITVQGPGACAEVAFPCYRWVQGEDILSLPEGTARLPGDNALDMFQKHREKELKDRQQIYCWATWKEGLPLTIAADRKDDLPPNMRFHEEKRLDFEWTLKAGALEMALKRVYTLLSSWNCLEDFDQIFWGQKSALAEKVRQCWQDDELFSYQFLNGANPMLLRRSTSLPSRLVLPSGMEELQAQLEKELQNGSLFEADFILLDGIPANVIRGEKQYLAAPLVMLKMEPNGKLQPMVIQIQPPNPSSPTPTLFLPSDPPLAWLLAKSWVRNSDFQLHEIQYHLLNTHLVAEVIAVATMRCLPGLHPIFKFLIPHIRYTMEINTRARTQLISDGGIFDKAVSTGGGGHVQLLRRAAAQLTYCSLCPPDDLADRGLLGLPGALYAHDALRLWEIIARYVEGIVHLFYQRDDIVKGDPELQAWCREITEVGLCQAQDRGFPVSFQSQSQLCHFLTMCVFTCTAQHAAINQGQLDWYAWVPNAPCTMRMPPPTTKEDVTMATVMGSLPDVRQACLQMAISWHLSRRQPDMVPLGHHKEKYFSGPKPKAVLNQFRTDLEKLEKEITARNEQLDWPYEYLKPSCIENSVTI
#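 Purified human 12hLO (150 nM final) in 25 mM Hepes, 0.01% Triton X-100, pH 7.0 was preincubated 15 min at room temperature with compound. Then 40 uM arachidonic acid was added, 30 min. Hydroperoxide was read by Fe-XO absorbance ratio 573/405 nm.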
# HT1080 IDH1KD tx = HT-1080 IDH1 knockdown cell toxicity (counter line); HT-1080 IDH1 knockdown viability, ATP luminescence, 48 h; 360,000 compounds, 2% hits; Potency, µM (doses to about 46.1 µM), for inactives: at the highest dose activity, negative = toxicity, actives largely listed as cytotoxic;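 further: potency means the concentration at half of the fitted maximal effect; 0% = DMSO wells and -100% = cell-free medium wells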
#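 In this qHTS, HT-1080 cells depleted of IDH1 are exposed for 48 h at 37 °C to compound titrations. Toxicity is scored from CellTiter-Glo luminescence, with DMSO as full viability and medium alone as none.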
# DT40 TDP1 CPT = DT40-hTDP1 cell growth loss with CPT; 420,000 compounds, 12% hits; chicken DT40 Tdp1-/-;hTDP1 cells + 20 nM CPT, ATP luminescence, 48 h; Potency, µM (titrated, usually from 46.2 µM), for the others: top-dose activity change, negative = growth inhibition, actives largely listed as inhibitors; further: potency means the concentration at half of the fitted maximal effect; nearly all actives have a fitted effect of over 55% in size
#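 Cell growth measured by CellTiter-Glo luminescence after a minimum 48 h, 37 C compound exposure with 20 nM CPT in Tdp1-knockout DT40 cells stably expressing hTDP1, seeded 400/well; qHTS titration format.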
# TDP1 cell noCPT = qHTS for Inhibitors of human tyrosyl-DNA phosphodiesterase 1 (TDP1): qHTS in cells in absence of CPT | DT40 Tdp1-/- hTDP1 cells, no CPT, ATP luminescence, 48 h | Potency, µM (top dose mostly 46.2 µM), inactives show at the highest dose activity change, negative = growth inhibition, usual class: inhibitors | 420,000 compounds, 15% hits; further: potency means the concentration at half of the fitted maximal effect; nearly all actives have a fitted effect of over 55% in size
#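 Chicken DT40 Tdp1-/- cells complemented with human TDP1, screened without camptothecin (DMSO vehicle only), 400 cells/well. Compounds pin-transferred, cells incubated at 37 °C for at least 48 hr. Growth read as ATP-dependent luminescence (CellTiter-Glo, 30 min at RT).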
# * marks the source's active call; other numbers are inactive results; ? = inconclusive; nt = not tested or not shown; [ ] = another dose, or the depositor's remark. Unless noted, the call rests on the fitted dose curve; in most records, active means well fitted curve in the direction sought with a large enough effect; inconclusive means small, poorly fitted or top-dose-only effect, or another doubt; inactive means no such curve, though single readings can be large; an effect the other way counts as inactive or inconclusive. Unless noted, on the % scale 0 is the no-effect control and ±100 the full control effect.
SMILES,HT1080NT lethal,IL-1B inflam inh,ALOX12 inh,HT1080 IDH1KD tx,DT40 TDP1 CPT,TDP1 cell noCPT
CC(C)[C@H](Nc1ccc(C(F)(F)F)cc1[N+](=O)[O-])C(=O)O,-3%,28,2%,-7%,2%,0%
COc1ccc(S(=O)(=O)c2cnc3ccccc3n2)cc1,?,-58*,0%,?,?,?
COc1cccc(C(=O)Nc2cc(S(=O)(=O)N3CCCCC3)ccc2OC)c1,-24%,-21,-1%,-15%,?,?
COc1cccc(/C=C(/C(=O)OCC(N)=O)c2ccccc2)c1,-9%,-16,-18%,-9%,-2%,-26%
CCOC(=O)c1cnc(-n2nc(C)cc2C)nc1NC1CCCCC1,?,-100*,?,-15%,4.6µM*,5.2µM*
CCc1nc(-c2c3n(c(=O)n(CC(=O)NC4CCCC4)c2=O)CCCCC3)no1,nt,nt,7%,nt,nt,nt
CNc1nc(-c2ccccn2)nnc1-c1ccccc1,?,50,53%,?,?,22µM*
Cn1nnnc1Sc1ncnc2scc(-c3cc4ccccc4o3)c12,nt,nt,-10%,nt,nt,nt
COc1cccc(-c2nc(CCl)cs2)c1,-3%,?,-10%,-4%,21µM*,?
COc1ccc(C(=O)NC23CC4CC(CC(C4)C2)C3)cc1OC,1%,-3,-3%,-2%,-27%,-12%
COc1ccccc1NC(=O)C1=C(C)Nc2nc(SCc3ccccc3F)nn2C1c1cccs1 (stereo not drawn),nt,nt,-14%,nt,8.2µM*,9.2µM*
CCCCn1c(C)cc(C)c(S(=O)(=O)c2ccccc2C)c1=O,0%,17,?,-14%,?,?
COc1ccc2[nH]c3c(c2c1)CCNC3c1ccc([N+](=O)[O-])o1 (stereo not drawn),-1%,-15,53%,-2%,9.2µM*,6.5µM*
O=c1oc(-c2cccs2)nc2sc3c(c12)CCCC3,-1%,33,6%,0%,-22%,-11%
COc1ccc(S(=O)(=O)N(C)C[C@H]2Oc3ncc(-c4ccncc4)cc3C(=O)N([C@@H](C)CO)C[C@@H]2C)cc1,7%,?,-42%,5%,-21%,?
CCCCOC(=O)c1ccc(Nc2nc3ccccc3c3nnc(C)n23)cc1,nt,nt,-23%,nt,16µM*,21µM*
CCCNC(=O)C1(C)CCN(CCC(=O)c2ccc(Br)cc2)C1 (stereo not drawn),-20%,-14,?,?,2.6µM*,3.3µM*
Cc1ccc2cc(C=O)c(N3CCOCC3)nc2c1C,-30%,?,7%,?,?,18µM*
CC1CCN(c2oc(-c3cccs3)nc2S(=O)(=O)c2ccccc2)CC1,nt,nt,-18%,nt,?,21µM*
CNc1c(Cl)cc(/C=C2\C=Cc3ccccc32)cc1Cl,nt,nt,nt,nt,-24%,-12%
Cc1ccc(CNC(=O)c2[nH]c(C(F)(F)F)nc2-c2ccccc2)cc1,?,20,?,-21%,?,21µM*
Cc1cc(=O)oc2cc(OCC(=O)OCC(=O)Nc3ccc(C(F)(F)F)cc3)ccc12,nt,nt,0%,nt,nt,nt
CC(=O)C1=C(C)N(Cc2ccc(Cl)cc2)C(=S)NC1c1ccccc1 (stereo not drawn),nt,nt,45µM*,nt,nt,nt
Nc1nc(N2CCOCC2)nc2c1C(C(=O)Nc1ccccc1)CC(=O)N2 (stereo not drawn),nt,nt,2%,nt,nt,nt
C=C(c1ccccc1Cl)[n+]1ccccc1,-11%,12,0%,-14%,12µM*,7.3µM*
SMILES,HT1080NT lethal,IL-1B inflam inh,ALOX12 inh,HT1080 IDH1KD tx,DT40 TDP1 CPT,TDP1 cell noCPT
CC(O)c1nc2ccccc2n1CCCOc1ccccc1 (stereo not drawn),0%,63,11%,-3%,?,16µM*
C[C@@H]1CCC(=O)N(CC[C@H](Sc2ccc(Br)cc2)c2ccccc2)CC1,?,-71*,?,?,18µM*,20µM*
COc1cc(SC)ccc1C(=O)N[C@H]1C[C@@](O)(C(=O)N[C@H](C)C(N)=O)C[C@@H](O)[C@@H]1O,nt,nt,39%,nt,nt,nt
Cc1ccc(-c2nn(-c3ccccc3)cc2/C=N/O)cc1,?,-81*,-19%,?,21%,-13%
FC(F)(F)c1ccc(CNCc2ccco2)cc1,nt,nt,-4%,nt,nt,nt
C[C@H](O)[C@@H]1CN2CCc3c([nH]c4c(-c5ccccc5)cccc34)[C@@H]2C[C@@H]1N(C)C(=O)NC1CCCCC1,nt,nt,3%,nt,nt,nt
COc1ccc(-c2cc(C#N)nc(Oc3ccc(Cl)cc3)n2)cc1,6%,-5,-19%,-1%,-1%,-1%
COC(=O)[C@@]12C[C@@H](CC(=O)N3CCCC3)C(=O)N(CCc3ccc(OC)c(OC)c3)C1=CCC(C)(C)C2,1%,-5,1%,-1%,?,?
O=C(CSc1nc(-c2ccccc2)cn1-c1ccccc1F)Nc1ccc(F)cc1,nt,nt,-10%,nt,18µM*,?
Cc1ccsc1C1Nc2ccc3ncccc3c2C2=C1C(=O)CC(C)(C)C2 (stereo not drawn),10µM*,4,-23%,?,13µM*,?
C[C@H](CO)N1C[C@H](C)[C@@H](CN(C)Cc2ccncc2)Oc2c(NC(=O)C3CCCCC3)cccc2C1=O,-3%,-3,-8%,0%,?,?
COc1cccc(Cn2c(CNS(=O)(=O)c3ccc4c(c3)CCCC4)nc3cccnc32)c1,nt,nt,-7%,nt,?,?
COc1ccc(C(=O)OC(C)c2nc(C(C)(C)C)no2)cc1OC (stereo not drawn),nt,nt,7%,nt,nt,nt
COc1ccc(Cl)cc1NC(=O)c1c(NCc2cccs2)sc2c1CCC(C)C2 (stereo not drawn),nt,nt,3%,nt,?,13µM*
Cc1nnc(-c2cccc(Br)c2)c2cn(-c3ccccc3Cl)nc12,4%,?,-60%,-1%,23µM*,?
COc1ccc(N2C(=O)Cc3cc(OC)c(OC)cc3C2c2ccc(F)cc2)cc1 (stereo not drawn),nt,nt,-14%,nt,23µM*,?
